Consider 40 molecules from PubChem BioAssay AID933 (National Center for Advancing Translational Sciences (NCATS), 2007).

Inconclusive results are not listed. Entries that show only a call come without a potency. A number with no mark means an inactive call. Calls of active or inactive are those of the source. Calls come from the whole dose curve; as a rule, active = well fitted activation curve with a large enough effect in the signal ratio, with a control signal flat; inconclusive = small, poorly fitted or top-dose-only effect, or a change in a side signal; inactive = flat fitted curve, though single readings scatter; the % refers to the signal ratio.
Potency is the fitted concentration of half-maximal effect.

Sequence of Thyrotropin receptor (Homo sapiens) (P16473 whole entry, looked up): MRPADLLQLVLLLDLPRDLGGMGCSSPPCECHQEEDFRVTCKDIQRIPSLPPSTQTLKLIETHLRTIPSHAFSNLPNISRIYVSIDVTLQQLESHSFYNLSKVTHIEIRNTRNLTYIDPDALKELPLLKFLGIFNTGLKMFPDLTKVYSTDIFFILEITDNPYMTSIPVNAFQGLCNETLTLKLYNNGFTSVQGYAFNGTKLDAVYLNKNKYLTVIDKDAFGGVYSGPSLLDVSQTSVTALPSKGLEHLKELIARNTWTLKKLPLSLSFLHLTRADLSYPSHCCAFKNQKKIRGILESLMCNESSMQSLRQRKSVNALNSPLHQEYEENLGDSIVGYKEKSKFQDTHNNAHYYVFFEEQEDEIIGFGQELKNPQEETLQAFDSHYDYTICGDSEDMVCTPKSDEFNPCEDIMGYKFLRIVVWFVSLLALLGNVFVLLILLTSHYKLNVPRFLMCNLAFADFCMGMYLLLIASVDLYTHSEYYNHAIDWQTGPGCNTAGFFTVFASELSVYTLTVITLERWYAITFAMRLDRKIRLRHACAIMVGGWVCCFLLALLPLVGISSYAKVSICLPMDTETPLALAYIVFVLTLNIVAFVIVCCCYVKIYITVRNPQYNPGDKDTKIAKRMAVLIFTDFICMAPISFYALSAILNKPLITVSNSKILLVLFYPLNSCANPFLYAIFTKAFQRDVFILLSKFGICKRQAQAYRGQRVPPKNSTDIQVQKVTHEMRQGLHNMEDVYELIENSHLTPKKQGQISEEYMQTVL

The assay has as its target Thyrotropin receptor (Homo sapiens) (UniProt P16473). In words: Secondary Concentration-Response Assay for Agonists of the Thyroid Stimulating Hormone Receptor: HTRF Activity Detection.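 For activation: HEK 293 cells stably expressing human TSHR with RO 20-1724 phosphodiesterase inhibitor.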 To be noted: HEK293-TSHR cells, cAMP HTRF ratio, 30 min; series mostly up to 91.7 µM. An excerpt: NIH Chemical Genomics Center [NCGC]
NIH Molecular Libraries Screening Centers Network [MLSCN]
PI Name: Dr. Marvin Gershengorn, NIH
Confirmation of Thyroid Stimulating Hormone Receptor Agonists
TSH is an alpha/beta heterodimeric glycoprotein hormone secreted from the anterior pituitary gland which belongs to the glycoprotein hormone family. The actions of TSH are mediated by a seven-transmembrane receptor, which upon TSH binding couples preferentially to the G-alpha (s) protein (Gs), resulting in activation of adenylate cyclase and increase in cyclic adenosine 3', 5' monophosphate (cAMP). The TSH receptor (THSR) is mainly expressed in thyroid follicular cells and regulates their growth and function. Recombinant TSH is used to activate TSHR in patients with thyroid cancer receiving thyroid hormone suppression therapy and to screen for residual tumor after surgery, but it is expensive and must be administered intramuscularly. An orally active small molecule TSHR agonist would serve as an invaluable research tool for studying TSHR pharmacology and physiology, and would have multiple advantages in therapeutic settings. However, no selective small molecule agonist of the TSH receptor exists, and no small molecule screen for TSHR agonists has ever been reported.
A confirmatory assay of putative TSHR agonists was conducted on a different TSHR transfected HEK 293 cell line, using an orthogonal detection technology to measure cAMP stimulation: antibody-based Homogeneous Time Resolved Fluorescence (HTRF).
NCGC Assay Protocol Summary:
Homogeneous Time Resolved Fluorescence (HTRF) cAMP Assay. HEK 293 cells stably transfected with a vector containing the TSHR and maintained under hygromycin selection were obtained from the laboratory of Dr. Marvin Gershengorn. Compounds were assayed using a HTRF cAMP detection kit (Cisbio) on the TSHR transfected cell line. Briefly, 750 cells were plated in 2.5 ul/well of complete media (DMEM containing 10 % FCS, and 100 uM RO 20-1724) in 1536 well solid bottom white plates and 23 nl/well compound in DMSO solution or controls was added. Following 30 minute incubation at room temperature, 2.5 ul/well of labeled d2 cAMP and 2.5 ul/well of anti-cAMP antibody (both diluted 1:20 in lysis buffer) were added to each well using a flying reagent dispenser (Aurora Discovery, San Diego) . Plates were measured using the Envision plate reader (PerkinElmer, Boston, MA) with excitation at 330 nm and emissions of 615 nm and 660 nm.
Keywords: Thyroid-stimulating hormone TSH, TSHR, TSHR agonist, quantitative high throughput screening, qHTS, HTS, probe identification, CNG, cAMP, cyclic nucleotide gated ion channel PubChem
On to `COc1ccc(C2Nc3ccccc3C(=O)N2Cc2cccc(C(F)(F)F)c2)cc1COc1ccc(NC(C)=O)cc1` (stereo not given), for which the Potency is 4.47 µM (active).

Turning to `O=C1c2ccccc2NC(c2c(Cl)cccc2Cl)N1Cc1ccccc1` (stereo not given), the Potency result was “inactive”.

As to `COc1ccc(C2Nc3ccccc3C(=O)N2c2ccccc2)cc1CSc1ccccn1` (stereo not given), the Potency entry was “inactive”.

Regarding `O=C(c1ccccc1O)N(Cc1ccccc1)Cc1cccs1`, the Potency result is “inactive”. Turning to `Cc1occc1-c1nnc(SCC(=O)NCc2ccc3c(c2)OCO3)n1CC(C)C`, the activation was 0.411% [at 0.00035 µM]. With `Cc1ccccc1N1C(=O)c2ccccc2N2C(=O)c3ccccc3C12` (stereo not given), the Potency result is “inactive”. Still for that read-out and setting: in the case of `CC(NC(=O)COC(=O)c1ccco1)C12CC3CC(CC(C3)C1)C2` (stereo not given) it was “inactive”. On to `Cc1ccccc1N1CCN(c2ncnc3c2cnn3Cc2ccc(Cl)cc2)CC1`, for which the activation was -0.314% [at 0.00035 µM].

`NC(=O)c1nsc(C(=O)N(CC(=O)NC2CCCC2)Cc2ccc3c(c2)OCO3)c1N`: the Potency result was “inactive”. Same read-out and setting: in the case of `CCC(=O)Nc1ccc(OCc2cc(C3Nc4ccccc4C(=O)N3Cc3ccccc3)ccc2OC)cc1` (stereo not given) it was “inactive”; in that of `COc1ccc(CN(Cc2ccccc2)C(=O)c2ccc(O)cc2)cc1COc1ccc(NC(C)=O)cc1`, 28.2 µM (active); in that of `O=C(COC(=O)C12CC3CC(CC(Cl)(C3)C1)C2)NCc1ccco1`, 14.1 µM (active). Still for that read-out and setting: next, `COc1ccc(CN2C(=O)c3ccccc3NC2c2ccc(OC)c(COc3ccc(NC(C)=O)cc3)c2)cc1` (stereo not given): 3.16 µM (active); `COc1ccc(CN(Cc2ccccc2)C(=O)c2ccco2)cc1COc1ccc(NC(C)=O)cc1`: 15.8 µM (active). Take `CC1(C)c2ccccc2N2CC(=O)NC21/C=C/c1ccco1` (stereo not given): the activation is 1.29% [at 0.00035 µM].

Consider `COc1ccc(C2Nc3ccccc3C(=O)N2Cc2ccccc2)cc1COc1ccccc1OC` (stereo not given), for which the Potency entry is “inactive”. Regarding `COc1ccc(C2Nc3ccc(NC(=O)CO)cc3C(=O)N2Cc2cccc(Cl)c2)cc1COc1ccc(NC(C)=O)cc1` (stereo not given), the Potency is 5.62 µM (active). The same measure, in the same setting: in the case of `CCCN1C(=O)c2ccccc2NC1c1ccc(OC)cc1O` (stereo not given) it was “inactive”. Take `COc1ccc(S(=O)(=O)NCCC(=O)NCc2ccc(F)cc2)cc1`: the activation is -0.0801% [at 0.00035 µM]. As for `COc1cc(C2Nc3ccccc3C(=O)N2c2ccc(Cl)cc2)c(Cl)cc1OCC(=O)O` (stereo not given), the Potency result was “inactive”. Still for that read-out and setting: in the case of `COc1ccc(C2Nc3ccccc3C(=O)N2Cc2ccccc2)cc1COc1ccccc1F` (stereo not given) it was “inactive”; in that of `CCn1c(=O)c(C(=O)CN2CCCc3ccccc32)c(N)n(Cc2ccccc2)c1=O`, “inactive”.

As for `COc1ccc(C(=O)N(Cc2ccccc2)Cc2ccc(OC)c(COc3ccc(NC(C)=O)cc3)c2)c(O)c1`, the Potency result is “inactive”.

On to `COC(=O)c1cc(C(=O)OC)cc(N2C(=O)CC(Sc3nc(C)cc(C)n3)C2=O)c1` (stereo not given), for which the activation was -0.898% [at 0.00035 µM].

Turning to `COc1cc(C2Nc3ccccc3C(=O)N2c2ccc3c(c2)OCCO3)ccc1OCC(C)C` (stereo not given), the Potency result is “inactive”. The same measure, in the same setting: next, `O=C1CC(c2ccco2)CC2=C1C(c1cccnc1)n1nc(C(F)(F)F)nc1N2` (stereo not given): “inactive”. `Brc1ccc(Oc2nnnn2-c2ccccc2)cc1`: the activation is -1.07% [at 0.00035 µM]. Consider `COc1ccc(C2Nc3ccccc3C(=O)N2Cc2ccccc2)cc1COc1ccc(Cl)cc1Cl` (stereo not given), for which the Potency result was “inactive”.

With `COc1ccc(CN(Cc2ccccc2)C(=O)CN2CCN(C)CC2)cc1COc1ccc(NC(C)=O)cc1`, the Potency result is “inactive”.

Regarding `O=C1c2ccccc2NC(c2ccccc2)N1Cc1ccco1` (stereo not given), the Potency entry was “inactive”. Still for that read-out and setting: in the case of `COc1ccc(C2Nc3ccccc3C(=O)N2Cc2ccccc2)cc1COc1ccc(C(N)=O)cc1` (stereo not given) it was “inactive”.

Turning to `COc1ccc(CN(Cc2ccccc2)C(=O)c2ccccc2O)cc1`, the Potency entry is “inactive”. Regarding `CC1=CCC2C(=O)N(c3ccc(Br)cc3C)C(=O)C2C1` (stereo not given), the activation is 0.113% [at 0.00035 µM]. The same measure, in the same setting: next, `C=C(C)Cn1c(-c2ccccc2)nc2ccccc21`: 0.0214% [at 0.00035 µM]. Consider `COc1ccc(C2Nc3ccccc3C(=O)N2Cc2ccco2)cc1OC` (stereo not given), for which the Potency result is “inactive”.

In the case of `CCOC(=O)c1ccc(NC(=O)c2ccc(CN3CCOCC3)cc2)cc1`, the activation was 0.768% [at 0.00035 µM]. On the same count and under the same terms, next, `CCN(c1ccccc1)S(=O)(=O)c1ccc(Oc2ccc(-n3ccnc3)cc2)nc1`: 0.254% [at 0.00035 µM]; `COCCNC(=O)C(c1ccc(C)o1)N(C(=O)c1snc(C(N)=O)c1N)c1ccc(C)cc1` (stereo not given): -0.472% [at 0.00035 µM].

For `O=C1CC(c2ccco2)CC2=C1C(c1ccc(O)cc1)n1nc(C(F)(F)F)nc1N2` (stereo not given), the Potency entry is “inactive”. The same measure, in the same setting: next, `COc1ccc(CNCc2ccccc2)cc1COc1ccc(NC(C)=O)cc1`: “inactive”.
